Source: the supplement of paper PMC3334620
Over roughly 33,000 sequences, “E-score (-0.5 to 0.5)” has its median near -0.012; the highest 2% begin near 0.27. The list comes from a sample in which the highest values are over-represented; it also holds similar and randomly drawn sequences.

The sequences below were run against T1, Vhr1 (UniProt P40522) (assay: PBM E-score (8-mer binding enrichment) (E-score (-0.5 to 0.5)); higher = stronger / more preferred TF binding). Conditions: protein concentration: 200 nM; construct: GST-full length.
T1 sequence: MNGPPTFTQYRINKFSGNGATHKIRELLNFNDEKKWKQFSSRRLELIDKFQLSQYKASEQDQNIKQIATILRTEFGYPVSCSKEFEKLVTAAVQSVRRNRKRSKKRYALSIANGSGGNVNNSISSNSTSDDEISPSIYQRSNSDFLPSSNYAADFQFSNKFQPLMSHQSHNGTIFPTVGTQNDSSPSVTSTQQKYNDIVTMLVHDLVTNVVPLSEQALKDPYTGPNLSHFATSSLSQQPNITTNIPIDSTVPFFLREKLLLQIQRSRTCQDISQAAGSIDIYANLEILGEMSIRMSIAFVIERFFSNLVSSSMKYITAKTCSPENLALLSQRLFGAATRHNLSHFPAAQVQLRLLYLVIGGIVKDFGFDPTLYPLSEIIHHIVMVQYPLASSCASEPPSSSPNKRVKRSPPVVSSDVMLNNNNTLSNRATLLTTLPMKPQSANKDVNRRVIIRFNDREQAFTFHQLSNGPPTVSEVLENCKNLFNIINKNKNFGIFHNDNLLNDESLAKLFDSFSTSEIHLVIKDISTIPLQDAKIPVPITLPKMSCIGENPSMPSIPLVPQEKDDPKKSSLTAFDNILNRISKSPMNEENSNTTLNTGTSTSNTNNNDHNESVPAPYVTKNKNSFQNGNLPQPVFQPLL
Method in brief: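 Yeast transcription factors, full-length or as DNA-binding domains, were expressed with a GST tag using PURExpress in vitro transcription/translation. At about 100-200 nM they were applied to universal all-10-mer Agilent arrays, double-stranded by primer extension on fresh or once-stripped slides. Fluorescent anti-GST detected bound protein, and masliner normalised the scans. E-scores for ungapped eight-base words, pooled with reverse complements, came from the Universal PBM Analysis Suite.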

Sequence	PBM E-score
CGAGCTCA	0.144
ATGCATGC	-0.0419
CAGTCATC	0.419
CGACCCAA	0.14
CCAAGCAC	0.112
AAGAGTCT	0.00073
GTACATAC	0.119
CGTTAGTC	0.132
ACAATATC	0.0645
GCATTGAC	-0.0613
AATGCTAC	0.072
ACTACCAT	0.278
AGCGACTC	0.314
GGTGACGA	0.113
GACTCAGA	0.308
CTGACTAA	0.359
AGTCGACA	0.197
TGACTACA	0.359
ATTCACGG	0.0271
ACTACAAC	0.212
ACGTGATG	0.00697
CTACCTCC	0.241
ATGATTGG	0.178
AATCGATG	0.107
CTGTGTGA	0.306

Sequence	PBM E-score
CCGCGCGC	0.258
ACTTGCGA	0.0242
GCTTAGGA	-0.0935
ACCGATGA	0.00055
ACTTCTAT	-0.0176
CGTAGTCC	-0.0429
CAATCATC	0.284
TGAGTCAA	0.419
CCAATGAC	0.285
CCGAATGC	-0.0649
ACCACATG	0.262
TATGGGCA	0.131
ACAATCAC	0.275
CTTCTGCA	-0.194
GACTCCAA	0.237
ACTCACAT	0.286
ACGTGACT	0.41
AGATATGA	0.161
GAAGGATC	-0.0379
GATTCAGC	0.149
TAGATTCA	-0.0459
GTGATTTA	0.321
AATTCTTC	-0.211
TAGGAAAA	-0.22
AAGTCAGC	0.281

Sequence	PBM E-score
ACGACTAA	0.194
GCTGATTA	0.197
ACGACTAG	0.162
CGAAGAAC	0.0807
ACGATTAC	0.161
CAGTCACG	0.365
ACTCATAA	0.164
AGTGGTGC	-0.0378
GGACTCAC	0.372
GAGGAAGC	-0.151
CCAAATCG	-0.166
GCTACTCA	0.271
ATTCTTAC	-0.00122
CCATCATA	0.0955
ACACACAA	0.226
TGGTTGAA	-0.0692
GACTCATA	0.388
GAGTTGGC	0.161
AGAGACTG	0.0515
ATGTCTCC	0.175
ACGATTCA	0.112
AGCACAGG	0.00375
ACGAGTAG	0.0242
TGTCGGAA	0.0453
ACATCCCG	0.231

Sequence	PBM E-score
CAGTACCG	0.0537
AAACCCGC	0.0774
CCGGGTGA	0.208
ATGATTAA	0.264
CGTGCTAA	-0.201
AGCGCAAT	-0.0761
CGTCGAAG	0.0798
ACCCATAT	0.296
GGGCCAAC	-0.157
CGAGCTCG	0.307
CTATCGGA	-0.237
TATCATCA	0.147
ACTATCAA	0.112
AGTAGGCA	0.154
AGTCTAAG	-0.0818
AGGCAAGG	-0.292
CTTAAGCC	-0.234
CTCAGTCA	0.362
CTGGACCC	-0.213
AACACCGA	0.108
GCCGGCCA	-0.136
ACGGAGTA	0.0079
GCAATCGA	-0.0515
AACCCATT	0.0791
CGTCACTC	-0.0595

Sequence	PBM E-score
AAATCAGC	0.121
CCGGCTCA	0.0508
ACTATGAA	0.0955
TCTGGTCA	0.0764
AAGGCAGC	-0.132
GATATATA	0.284
CGGATTCA	0.0469
AATCATAA	0.131
GATTGGGC	-0.102
GACAGCAA	-0.0406
GCGACTTA	-0.104
ACTATCTA	0.184
CCACAGCA	0.088
ATGCATCC	-0.152
ATCGGTGA	0.181
GATATACA	0.113
CCCCGCTA	-0.0924
ACATCGCG	0.183
AAGACTAG	-0.209
ATACTCAA	0.178
TCGAGTAA	0.0538
TTCCTCAA	-0.19
AATCACTA	0.267
CCCACCCC	0.389
AGTCATTA	0.368

Sequence	PBM E-score
CTGACTGA	0.13
AATTAGTC	0.29
AGATGACT	0.435
AGACTACT	0.216
ACTCAGCC	0.151
AATGACAC	0.0353
ATTGCCCA	-0.113
CATCATGC	0.201
CGATATGA	0.125
ACTCGGAT	0.186
ACGCTCCT	-0.065
CCTGAATC	0.0923
ATGACTGC	0.41
AGTAATCC	0.0334
CCCGCGGA	-0.0501
GAGGTGTA	-0.038
CACCCTCA	0.0412
CACTCACC	0.206
CCCTCTAC	-0.113
GAGTCAGC	0.476
GCCATGAC	0.0961
AATGAGTA	0.223
CAGATTAG	-0.0795
AAGAAAGC	-0.174
CCCATGAG	0.227

Sequence	PBM E-score
CAAGAGTC	0.296
GCAGCCGA	0.0559
AGGGGGCA	-0.151
ACCCTCCC	0.307
CCCCACCG	0.188
CGTTTCGC	-0.0307
AACCCATA	0.271
ATCAGTCG	0.23
GCCATGCC	0.00234
ACTGGTGG	0.0234
AGGAGGGC	-0.11
AGTCATAG	0.407
CAGAGAGG	-0.086
AGTGTTGG	0.107
GCGCCCCA	-0.131
GTACTCAC	0.263
AAATAACG	-0.00647
CCACTCAA	0.133
AAGTCACA	0.246
ATGGTCCG	0.175
CAAGATAA	0.0275
CGCGCGAC	0.162
